Test [1] deals with Cytochrome P450 2D6 (Homo sapiens) (UniProt P10635). Kind of test: qHTS Assay for Inhibitors and Substrates of Cytochrome P450 2D6 (AID 891). Note: nearly all actives have a fitted effect of over 60% in size. Note: potency is the fitted concentration of half-maximal effect. The essentials:
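Luminescent read-out of luciferin formed by 5 nM human CYP2D6 demethylating 30 uM Luciferin-ME EGE (Km level) over 60 min at room temperature after NADPH regeneration addition. Data normalized to full inhibition by 1.43 uM quinidine.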

Test [2] addresses Phospholipid hydroperoxide glutathione peroxidase GPX4 (Homo sapiens) (UniProt P36969). Kind of test: Primary qHTS Assay for Inhibitors of Recombinant Selenoprotein Glutathione Peroxidase 4 (GPX4) (AID 1845192). Note: nearly all actives have a fitted effect of over 65% in size. Note: potency is the fitted concentration of half-maximal effect. The procedure, abridged: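 Steps: GPX4 plus compound, 30 min RT; add GR/GSH/NADPH master mix; start with cumene hydroperoxide; read 340/450 nm fluorescence at 0 and 15 min. Finals were 200 nM GPX4, 1 mM GSH, 0.5 mM CHP, 0.5 mM NADPH, 100 nM GR.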
On the technique in general: qHTS replaces the single test concentration by a dilution series.

Test [3] is described as follows: Cell Viability - NIH 3T3 (AID 541).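 Note: cells exposed to compound for 40 hours; plate controls were DMSO alone for no effect and tamoxifen positive control for full effect; nearly all actives have a fitted effect of over 25% in size.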 To be noted: NIH 3T3 cell viability, qHTS; activity change, negative = cytotoxicity: at 92.2 µM (top of the series). The essentials:
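Intracellular ATP (CellTiter-Glo luminescence, 20 min at room temperature) measured after 40 hr compound exposure at 37 °C of 1000 NIH 3T3 mouse fibroblasts/well in complete medium; AC50 derived by Hill-equation modelling of qHTS concentration-response curves.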

Test [4] can be described thus: MultiTox-Fluor Cytotoxicity Assay - LYMP1-001 - Live Cells (AID 947).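 Note: 0% = DMSO only and full inhibition = tetraoctylammonium bromide control.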
A short description of test [5]: MultiTox-Fluor Cytotoxicity Assay - LYMP1-002 - Dead Cells (AID 960).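 Note: 0% = DMSO and 100% = tetraoctylammonium bromide; nearly all actives have a fitted effect of over 60% in size.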 The essentials:
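Dead-cell fluorescence (Ex/Em 485/520) after 16 h compound exposure at 37 C of LYMP1-002 lymphoblastoid cells in complete medium; AC50 by Hill equation, with data scaled between DMSO and 15 uM tetraoctylammonium bromide.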

Test [6] is described as follows: Cell Viability - LYMP2-004 (AID 966).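 Note: plate controls were DMSO only for no effect and tetraoctylammonium bromide control for full effect; nearly all actives have a fitted effect of over 65% in size.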 The procedure, abridged:
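AC50 values come from Hill modelling of concentration-dependent loss of intracellular ATP, measured by CellTiter-Glo luminescence. Human LYMP2-004 lymphoblastoid cells (2500/well) were exposed to compound for 24 h at 37 C.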

Test [7] in a line: Cell Viability - LYMP2-012 (AID 982).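 Note: cellular ATP by luciferase luminescence where a drop means cytotoxicity; cells exposed to compound for one day before reading; 0% = DMSO only and full loss = 92 µM tetraoctylammonium bromide; nearly all actives have a fitted effect of over 55% in size.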
The nature of test [8]: Cell Viability - LYMP2-024 (AID 988).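 Note: plate controls were DMSO only for no effect and 92 µM tetraoctylammonium bromide for full effect; nearly all actives have a fitted effect of over 60% in size.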 The procedure, abridged:
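Cytotoxicity was taken as a decrease in ATP (CellTiter-Glo luminescence) after 24 hr compound exposure at 37 C of LYMP2-024 lymphoblastoid cells, 2500 cells/well. Concentration-response data were fitted to the Hill equation to give AC50.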

Test [9] addresses Estrogen receptor (Homo sapiens) (UniProt P03372). Kind of test: qHTS assay for small molecule agonists of estrogen receptor alpha signaling (AID 588514; calls by dose curve;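 note: 0% = vehicle only and 100% = reference agonist; nearly all actives have a fitted effect of over 70% in size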). The essentials: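 EC50 and efficacy came from Hill fits of beta-lactamase reporter signal (CCF4 dye, 2 h at room temperature) scaled between DMSO and 20 nM 17-beta-estradiol. Agonist mode: HEK293 ER-alpha-UAS-bla cells in charcoal/dextran-stripped serum medium, 18 h compound exposure at 37 C.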

Test [10] has as its target Glucocorticoid receptor (Homo sapiens) (UniProt P04150). Kind of test: qHTS assay for small molecule antagonists of glucocorticoid receptor signaling (AID 588533; active = well fitted inhibition curve with a large enough effect in the signal ratio, with a control signal flat, not every such curve was filed as active; the % refers to the signal ratio;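 note: cells stimulated with 2 nM dexamethasone as agonist; % is set by controls: 0 for no effect and ±100 for the full control effect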). The procedure, abridged: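 Antagonist-mode qHTS: compound titrations added to GRE-bla HeLa cells, then dexamethasone 2 nM final; 18 h, 37 C. CCF4 FRET fluorescence normalized to dexamethasone and DMSO; IC50 from Hill fit.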

Test [11] is described as follows: qHTS assay for small molecule agonists of retinoid X receptor alpha signaling (AID 588544; calls by dose curve;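 for activation: 0% = DMSO basal wells and 100% = reference agonist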). Particulars: HEK293T RXRa-UAS-bla, beta-lactamase reporter, 18 h; 530 nm emission.
In test [12] the target is Retinoic acid receptor RXR-alpha (Homo sapiens) (UniProt P19793). The description is as above.
Test [13] is described as follows: qHTS assay for small molecule agonists of the antioxidant response element (ARE) signaling pathway (AID 651741; active = well fitted activation curve with a large enough effect in the signal ratio; the % refers to the signal ratio; note: potency is the fitted concentration of half-maximal effect; for activation: % of control where 0% means no effect). The procedure, abridged: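 Stably integrated ARE-beta-lactamase reporter HepG2 cells; 16 h compound incubation, 37 C; LiveBLAzer FRET substrate 2 h at room temperature; fluorescence intensity.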
A short description of test [14]: qHTS assay for small molecule activators of the nuclear factor-kappa B (NF-kB) signaling pathway (AID 651749; active = well fitted activation curve with a large enough effect in the signal ratio; the % refers to the signal ratio; note: % of control where 0% means no effect). To be noted: NF-kB-bla ME-180 cells, beta-lactamase FRET ratio, 16 h; stronger effect = higher value. The procedure, abridged: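 In this qHTS format, compounds acting as activators increase NF-kB-driven beta-lactamase in ME-180 cells, measured as disrupted FRET after 16 hr exposure at 37C and 5% CO2.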

The nature of test [15]: qHTS assay for small molecule disruptors of the mitochondrial membrane potential - 1 hr assay (AID 651754; calls by dose curve; note: % is set by controls: 0 for no effect and ±100 for the full control effect; nearly all actives have a fitted effect of over 35% in size). The essentials: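 Mitochondrial potential in living HepG2 cells after 1 hr compound treatment at 37C was read with Mito-MPS dye added for a further 30 min. Red aggregate and green monomer fluorescence were measured; loss of potential leaves dye as cytoplasmic monomers.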

In test [16] the target is Tumor necrosis factor (Homo sapiens) (UniProt P01375). The experiment in a line: qHTS assay to identify small molecules that stimulate Tumor Necrosis Factor-alpha (TNF-alpha) secretion (AID 651757; active = well fitted curve in the direction sought with a large enough effect in the signal ratio; the % refers to the signal ratio; note: 0% is about no effect). The procedure, abridged:
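Secreted TNF-alpha quantified by TR-FRET sandwich of two labeled anti-TNF-alpha antibodies, incubated 3 hr at room temperature. Preceded by 17 hr, 37 C compound treatment of THP-1 cells at 3000 cells/well.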

Test [17] can be described thus: qHTS assay for small molecule antagonists of the retinoid-related orphan receptor gamma (ROR-gamma) signaling pathway - cell viability counter screen (AID 720652; active = well fitted curve in the direction sought with a large enough effect in the repeat runs; an effect the other way counts as inactive or inconclusive;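 note: compound exposure lasted 16 hr before ATP read; % is set by controls: 0 for no effect and ±100 for the full control effect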). The procedure, abridged: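 Cytotoxicity counter screen: intracellular ATP (CellTiter-Glo luminescence) measured in the doxycycline-induced CHO RORE-luciferase reporter line after 16 hr compound exposure at 37 C, 5% CO2.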

Test [18] in a line: qHTS assay for cell viability of the p53RE-bla HCT-116 cell line (AID 743292). Note: % is set by controls: 0 for no effect and ±100 for the full control effect; nearly all actives have a fitted effect of over 55% in size. The essentials: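 ATP-based luminescent viability (CellTiter-Glo, 30 min RT) after 16 h compound treatment at 37 C of p53RE-bla HCT-116 cells, seeded at 4,000 cells/well and rested 5 h before dosing.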
A short description of test [19]: qHTS assay for small molecule activators of the human pregnane X receptor (PXR) signaling pathway (AID 720659; call rule not given here; note: 0% is about no effect).
The target in test [20] is Thyroid hormone receptor beta (Homo sapiens) (UniProt P10828). The experiment in a line: qHTS assay for small molecule agonists of thyroid hormone receptor beta signaling (AID 588545; calls by dose curve). The essentials:
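Agonist activity was read as beta-lactamase CCF4 fluorescence (405 ex, 460/530 em), scaled between DMSO (0%) and 10 nM T3 (100%), then Hill-fitted for EC50 and efficacy. HEK 293 TR-UAS-bla cells in 2% charcoal/dextran FBS medium were exposed 18 h at 37 C.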

Several values for one entry are separate records, joined by “and”; a condition that tells them apart may be missing. Identical values can stand only once. Results filed as inconclusive are left out. Some compounds were tested as several samples or in several runs, with calls that do not always agree. Activity calls are given as the source filed them. Unless noted, calls come from the whole dose curve; as a rule, active = well fitted curve in the direction sought with a large enough effect; inconclusive = small, poorly fitted or top-dose-only effect, or another doubt; inactive = no such curve, though single readings can be large; an effect the other way counts as inactive or inconclusive.

Tumor necrosis factor (Homo sapiens), sequence (P01375 whole entry, looked up): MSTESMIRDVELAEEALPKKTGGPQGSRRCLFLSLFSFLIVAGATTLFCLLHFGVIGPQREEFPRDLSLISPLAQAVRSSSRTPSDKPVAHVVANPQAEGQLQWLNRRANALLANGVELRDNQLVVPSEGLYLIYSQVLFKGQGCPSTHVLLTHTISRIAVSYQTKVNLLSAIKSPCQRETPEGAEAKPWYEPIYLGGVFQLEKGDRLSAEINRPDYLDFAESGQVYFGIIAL
Cytochrome P450 2D6 (Homo sapiens), sequence (P10635 whole entry, looked up): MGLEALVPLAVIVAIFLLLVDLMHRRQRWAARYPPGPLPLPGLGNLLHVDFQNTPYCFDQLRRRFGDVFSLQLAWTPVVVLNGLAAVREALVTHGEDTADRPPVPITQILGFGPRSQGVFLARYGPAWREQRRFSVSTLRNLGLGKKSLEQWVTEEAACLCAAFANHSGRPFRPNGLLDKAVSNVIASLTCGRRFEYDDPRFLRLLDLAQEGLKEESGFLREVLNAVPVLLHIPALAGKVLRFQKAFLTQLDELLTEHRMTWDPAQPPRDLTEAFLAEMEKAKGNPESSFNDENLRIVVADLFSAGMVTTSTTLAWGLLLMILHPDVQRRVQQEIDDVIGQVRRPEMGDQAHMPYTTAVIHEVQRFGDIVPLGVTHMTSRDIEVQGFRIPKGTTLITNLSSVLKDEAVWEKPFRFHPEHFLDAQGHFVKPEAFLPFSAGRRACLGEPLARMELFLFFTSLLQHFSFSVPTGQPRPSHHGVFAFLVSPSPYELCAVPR
Thyroid hormone receptor beta (Homo sapiens), sequence (P10828 whole entry, looked up): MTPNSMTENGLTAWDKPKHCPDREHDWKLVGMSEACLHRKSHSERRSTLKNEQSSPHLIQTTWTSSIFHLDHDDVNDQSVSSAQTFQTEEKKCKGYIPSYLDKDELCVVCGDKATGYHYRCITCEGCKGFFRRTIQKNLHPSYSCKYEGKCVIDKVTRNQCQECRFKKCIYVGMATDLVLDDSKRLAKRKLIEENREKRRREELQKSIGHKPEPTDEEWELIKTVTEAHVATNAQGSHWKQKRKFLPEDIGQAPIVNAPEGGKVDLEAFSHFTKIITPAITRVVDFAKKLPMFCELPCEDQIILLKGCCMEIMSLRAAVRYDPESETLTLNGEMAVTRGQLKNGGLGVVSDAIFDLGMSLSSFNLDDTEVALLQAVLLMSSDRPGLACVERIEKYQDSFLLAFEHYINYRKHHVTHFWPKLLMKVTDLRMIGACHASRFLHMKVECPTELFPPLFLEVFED
Estrogen receptor (Homo sapiens), sequence (P03372 whole entry, looked up): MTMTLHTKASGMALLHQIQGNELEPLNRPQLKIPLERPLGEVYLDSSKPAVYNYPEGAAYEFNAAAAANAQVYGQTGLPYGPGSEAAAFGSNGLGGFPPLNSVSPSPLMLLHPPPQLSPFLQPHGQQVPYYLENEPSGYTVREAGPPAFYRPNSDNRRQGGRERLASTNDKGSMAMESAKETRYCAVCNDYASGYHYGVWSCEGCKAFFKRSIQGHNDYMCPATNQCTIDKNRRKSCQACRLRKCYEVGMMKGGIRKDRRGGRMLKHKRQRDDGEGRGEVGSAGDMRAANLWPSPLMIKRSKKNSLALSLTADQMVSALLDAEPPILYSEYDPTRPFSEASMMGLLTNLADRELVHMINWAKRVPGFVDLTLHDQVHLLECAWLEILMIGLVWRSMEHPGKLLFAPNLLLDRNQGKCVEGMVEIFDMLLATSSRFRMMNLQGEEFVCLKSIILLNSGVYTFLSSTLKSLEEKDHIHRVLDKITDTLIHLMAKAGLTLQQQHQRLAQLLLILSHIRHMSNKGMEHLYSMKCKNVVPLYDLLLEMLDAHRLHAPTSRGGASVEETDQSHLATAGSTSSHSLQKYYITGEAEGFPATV
Glucocorticoid receptor (Homo sapiens), sequence (P04150 whole entry, looked up): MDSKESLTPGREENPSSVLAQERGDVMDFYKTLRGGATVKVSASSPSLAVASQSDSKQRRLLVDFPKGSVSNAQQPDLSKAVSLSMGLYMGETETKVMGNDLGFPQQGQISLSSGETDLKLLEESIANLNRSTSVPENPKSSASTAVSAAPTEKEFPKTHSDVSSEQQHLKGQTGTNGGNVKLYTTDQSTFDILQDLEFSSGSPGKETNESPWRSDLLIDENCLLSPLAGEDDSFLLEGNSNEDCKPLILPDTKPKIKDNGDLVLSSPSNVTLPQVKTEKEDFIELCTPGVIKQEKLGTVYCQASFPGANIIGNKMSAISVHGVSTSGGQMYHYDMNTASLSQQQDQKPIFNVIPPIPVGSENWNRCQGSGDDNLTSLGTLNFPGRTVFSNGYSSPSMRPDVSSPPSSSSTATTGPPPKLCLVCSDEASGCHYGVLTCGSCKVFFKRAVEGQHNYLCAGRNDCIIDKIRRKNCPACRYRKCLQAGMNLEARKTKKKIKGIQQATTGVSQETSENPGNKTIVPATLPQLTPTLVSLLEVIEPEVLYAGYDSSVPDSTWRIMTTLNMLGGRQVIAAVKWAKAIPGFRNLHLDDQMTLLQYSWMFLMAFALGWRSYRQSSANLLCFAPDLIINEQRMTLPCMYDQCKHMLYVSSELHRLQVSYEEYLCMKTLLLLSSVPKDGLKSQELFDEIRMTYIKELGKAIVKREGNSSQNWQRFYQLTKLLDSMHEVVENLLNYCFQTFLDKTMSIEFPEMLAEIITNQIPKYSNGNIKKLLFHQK
Phospholipid hydroperoxide glutathione peroxidase GPX4 (Homo sapiens), sequence (P36969 whole entry, looked up): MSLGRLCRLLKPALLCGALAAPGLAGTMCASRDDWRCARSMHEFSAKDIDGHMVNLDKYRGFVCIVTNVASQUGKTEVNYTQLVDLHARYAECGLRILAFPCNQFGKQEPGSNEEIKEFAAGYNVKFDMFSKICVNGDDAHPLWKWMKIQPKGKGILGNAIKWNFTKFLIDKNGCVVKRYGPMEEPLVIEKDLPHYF
Retinoic acid receptor RXR-alpha (Homo sapiens), sequence (P19793 whole entry, looked up): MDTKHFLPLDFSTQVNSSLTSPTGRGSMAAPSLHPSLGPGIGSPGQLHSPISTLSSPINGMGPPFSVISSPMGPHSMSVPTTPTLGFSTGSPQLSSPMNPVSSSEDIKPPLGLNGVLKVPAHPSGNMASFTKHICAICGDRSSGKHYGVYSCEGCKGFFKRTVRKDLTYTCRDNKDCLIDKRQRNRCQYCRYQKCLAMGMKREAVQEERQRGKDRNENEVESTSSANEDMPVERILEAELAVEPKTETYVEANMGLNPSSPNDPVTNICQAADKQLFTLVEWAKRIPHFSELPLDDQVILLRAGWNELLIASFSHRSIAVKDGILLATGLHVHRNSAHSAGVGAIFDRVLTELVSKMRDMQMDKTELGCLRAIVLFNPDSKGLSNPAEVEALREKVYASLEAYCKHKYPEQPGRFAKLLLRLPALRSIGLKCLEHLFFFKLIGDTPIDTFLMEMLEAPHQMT

Regarding `COc1ccc2[nH]cc(CCNc3ncncc3-c3ccccc3C)c2c1`, the Potency in test [1] is 1.26 µM (active).
Regarding `CC1(C)C2CCC1(C)C(O)C2` (stereo not given), the Potency entry in test [2] is “inactive”.
Same read-out and setting: under `Cc1ncc(COP(=O)(O)O)c(C)c1O` stands “inactive”.
In the case of `COc1ccc2[nH]cc(CCNc3ncnc4ccc(-c5ccoc5)cc34)c2c1`, the Potency in [1] was 5.01 µM (active).
Consider `CC(C)=CCCC(C)=CCCC(C)=CCCC=C(C)CCC=C(C)CCC=C(C)C`, for which the Potency entry in test [2] was “inactive”.
Turning to `Cc1cccc(CNc2ncncc2-c2ccccc2C)c1`, the Potency in [1] is 3.98 µM (active).
On the same count and under the same terms, under `Cc1nc2cnc(N3CCN(C)CC3)nc2n(CCc2ccccc2)c1=O` stands 2.51 µM (active); under `COc1ccccc1CNc1ncncc1-c1ccc2c(c1)OCO2`, 2.51 µM (active).
With `CC(=O)OC1CC2CCC1(C)C2(C)C` (stereo not given), in [2], the Potency result is “inactive”.
Consider `C=CC(=C)CCC=C(C)C`, for which the Potency entry in test [3], in test [4], in test [5], in [6], in test [7] and in [8] was “inactive” in each case. The Potency result in [9], in test [10], in test [13], in test [15], in test [17] and in [18] was “inactive” each time. In addition, the max response in test [11] was 1.9%. In addition, the result in test [12], in test [16] and in test [19] was inactive. For the same compound, the activation in test [14] was -0.615% (inactive).
Consider `O=C(O)c1ccccc1`, for which the Potency result in test [3], in [4], in test [5], in [6], in [7] and in [8] was “inactive” in each case. The Potency entry in test [9], in test [13], in test [17] and in test [18] was “inactive” throughout. In addition, the max response in test [11] was -9.66%. Further, the outcome in [12], in test [16] and in [19] was inactive.
On to `C=CC(C)(CCC=C(C)C)OC(C)=O` (stereo not given), for which the Potency entry in test [9], in test [10] and in test [13] was “inactive” each time. Also, in test [11], the max response is -5.34%. The compound was classed as inactive in test [12], in test [20] and in test [19]. Further, the activation in test [14] was -0.624% (inactive).
Turning to `COc1ccc(/C=C/c2cc(OC)cc(=O)o2)cc1`, the Potency result in [3], in test [4], in test [6], in test [7], in test [8] and in [9] was “inactive” throughout. Moreover, the Potency result in test [15], in test [17] and in [18] was “inactive” throughout. Besides, in test [20], the compound was classed as inactive. In [13], the Potency is 1.88 µM (active). Further, the activation in [14] is 1.78% (inactive).
As to `COc1cc(/C=C/c2ccccc2)oc(=O)c1`, the Potency entry in test [4], in [5], in test [6], in test [7], in test [8] and in test [10] was “inactive” each time. In addition, the Potency result in test [15] is “inactive”. Besides, the compound was classed as inactive in test [20].
As to `CCCCC/C=C/C/C=C/CCCCCCCC(=O)O`, the Potency in test [2] was 4.47 µM (active).
Turning to `C=C(C)C1CC=C(C)C(O)C1` (stereo not given), the Potency entry in [3], in [4], in [5], in test [6], in test [7] and in [8] was “inactive” throughout. In addition, the Potency result in [9], in test [10], in test [15] and in test [17] was “inactive” in each case. In addition, in test [11], the max response was -1.36%. Besides, the call in test [12], in test [20], in test [16] and in test [19] was inactive. The activation in test [14] is -0.16% (inactive).
`CCCCCCCCCCCCCC(=O)O`: the Potency entry in [5], in test [6], in [7], in [8], in [9] and in test [10] was “inactive” each time. The Potency result in test [13], in test [15], in test [17] and in test [18] was “inactive” each time. Further, the max response in [11] was 12.8% and -5.45%. The compound was classed as inactive in [12], in test [20], in test [16] and in test [19].
As to `CCCCCCCC/C=C/CCCCCCCC(=O)O`, the Potency in [2] was 11.2 µM (active).
For the compound `C=CCc1ccc(OC)c(OC)c1`, the Potency entry in [3], in test [4], in test [5], in [6], in [7] and in test [8] was “inactive” in each case. The Potency entry in [10], in test [15], in test [17] and in [18] was “inactive” each time. The max response in test [11] is -12.6% and 4.43%. Further, the compound was called inactive in test [12], in test [20], in test [16] and in test [19]. Further, the Potency in [13] was 33.5 µM (active) and inactive. Moreover, the activation in [14] was -0.295% (inactive) and 0.286% (inactive).
With `CCCCCCCCCCCC(=O)O`, the Potency result in test [3], in test [4], in test [5], in test [6], in [7] and in test [8] was “inactive” in each case. Moreover, the Potency result in [13], in test [15] and in test [17] was “inactive” in each case. Also, the result in [20] and in test [16] was inactive.
For the compound `O=c1cc(-c2ccc(O)c(O)c2)oc2cc(O[C@@H]3O[C@@H](CO)[C@@H](O)[C@@H](O)[C@H]3O)cc(O)c12`, the Potency result in [1] is “inactive”.
Turning to `CC1=C2[C@H](/C=C(\C)C(=O)O)CC[C@@H](C)[C@H]2CC1`, the Potency result in test [3], in test [4], in test [5], in test [10], in test [17] and in test [18] was “inactive” each time. The call in [20], in [16] and in [19] was inactive. In test [14], the activation is -1.71% (inactive).
